Records with an inconclusive call do not appear. Activity calls are given as the source filed them. Unless noted, the call rests on the fitted dose curve.
Experiments:
[1] = qHTS for Inhibitors of the Functional Ribonucleoprotein Complex (vRNP) of Lassa (LASV) Arenavirus: LASV Primary Screen - GLuc reporter signal (AID 1347082; calls by dose curve; tested in HEK293 reporter line; further: nearly all actives have a fitted effect of over 60% in size)
[2] = qHTS for Inhibitors of the Functional Ribonucleoprotein Complex (vRNP) of Lassa (LASV) Arenavirus: Viability assay - alamar blue signal for LASV Primary Screen (AID 1347083; calls by dose curve; tested in HEK293 reporter line; further: nearly all actives have a fitted effect of over 80% in size)
[3] = qHTS for Inhibitors of the Functional Ribonucleoprotein Complex (vRNP) of Lymphocytic Choriomeningitis Arenaviruses (LCMV): Viability assay - alamar blue signal for LCMV Primary Screen (AID 1347085; calls by dose curve; tested in HEK293 reporter line; further: nearly all actives have a fitted effect of over 80% in size)
[4] = target: Nucleoprotein (Lymphocytic choriomeningitis virus (strain Armstrong)) (UniProt P09992); test: qHTS for Inhibitors of the Functional Ribonucleoprotein Complex (vRNP) of Lymphocytic Choriomeningitis Arenaviruses (LCMV): LCMV Primary Screen - GLuc reporter signal (AID 1347086); further: nearly all actives have a fitted effect of over 70% in size
Nucleoprotein (Lymphocytic choriomeningitis virus (strain Armstrong)), sequence (P09992 whole entry, looked up): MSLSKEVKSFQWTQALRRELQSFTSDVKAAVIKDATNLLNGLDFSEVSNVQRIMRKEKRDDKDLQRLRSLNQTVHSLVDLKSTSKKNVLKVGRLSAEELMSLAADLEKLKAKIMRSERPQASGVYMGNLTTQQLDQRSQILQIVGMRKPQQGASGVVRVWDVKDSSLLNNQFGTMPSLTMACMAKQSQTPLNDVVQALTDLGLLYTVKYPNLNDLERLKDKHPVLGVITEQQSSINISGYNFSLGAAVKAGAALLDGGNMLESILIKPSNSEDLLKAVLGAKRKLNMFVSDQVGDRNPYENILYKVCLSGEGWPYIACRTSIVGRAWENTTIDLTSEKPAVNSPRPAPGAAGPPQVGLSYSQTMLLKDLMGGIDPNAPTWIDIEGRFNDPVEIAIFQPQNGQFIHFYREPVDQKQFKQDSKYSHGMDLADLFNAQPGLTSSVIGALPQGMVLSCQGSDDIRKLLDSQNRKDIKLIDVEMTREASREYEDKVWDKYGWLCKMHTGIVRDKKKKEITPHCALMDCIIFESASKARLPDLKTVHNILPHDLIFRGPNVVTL
Further: series mostly up to about 57 µM.
On the % scale 0 is the no-effect control and ±100 the full control effect.

OC1(c2ccccc2)CCNCC1
inactive: Potency [1] | Potency [2] | Potency [3] | Potency [4]

COc1ccc(-c2ccc3cc(C(=O)O)ccc3c2)cc1C12CC3CC(CC(C3)C1)C2
inactive: Potency [1] | Potency [2] | Potency [3] | Potency [4]

COc1c2occc2c(OC)c2c(=O)cc(C)oc12
inactive: Potency [1] | Potency [2] | Potency [3] | Potency [4]

CO[C@@]1(NC(=O)CSCC#N)C(=O)N2C(C(=O)O)=C(CSc3nnnn3C)CS[C@@H]21
inactive: Potency [1] | Potency [2] | Potency [3] | Potency [4]

CC(C)[C@H](N)C(=O)OCCOCn1cnc2c(=O)[nH]c(N)nc21
inactive: Potency [1] | Potency [2] | Potency [3] | Potency [4]

C[N+]1(C)[C@@H]2CC(OC(=O)[C@H](CO)c3ccccc3)C[C@H]1[C@@H]1O[C@@H]12 (stereo partly drawn)
inactive: Potency [1] | Potency [2] | Potency [3] | Potency [4]

Nc1ccc(S(N)(=O)=O)cc1
inactive: Potency [1] | Potency [2] | Potency [3] | Potency [4]

Nc1ccc(/C=C/c2ccc(N)cc2S(=O)(=O)O)c(S(=O)(=O)O)c1
inactive: activity change, negative = inhibition [1] -2.51% [at 0.757 µM] | activity change, negative = reduced viability [2] 3.69% [at 0.757 µM] | activity change, negative = lower viability [3] 0.0811% [at 0.757 µM] | activity change, negative = inhibition [4] 15.6% [at 0.757 µM]

Cc1ccc(Cl)c(Nc2ccccc2C(=O)O)c1Cl
inactive: Potency [1] | Potency [2] | Potency [3] | Potency [4]

COC(=O)c1ccc(O)cc1
inactive: Potency [1] | Potency [2] | Potency [3] | Potency [4]

CC(=O)Nc1ccc(S(=O)(=O)Nc2cc(C)on2)cc1
inactive: Potency [1] | Potency [2] | Potency [3] | Potency [4]

CN=C(NC#N)Nc1ccc(C2=NNC(=O)CC2C)cc1 (stereo not drawn)
inactive: Potency [1] | Potency [2] | Potency [3] | Potency [4]

C[N+]1(C)CCCC(OC(=O)C(O)(c2ccccc2)c2ccccc2)C1 (stereo not drawn)
inactive: Potency [1] | Potency [2] | Potency [3] | Potency [4]

O=c1[nH]cnc2nc[nH]c12
inactive: Potency [1] | Potency [2] | Potency [3] | Potency [4]

O=C(O)Cn1c(=O)n(Cc2ccc(Br)cc2F)c(=O)c2ccc(Cl)cc21
inactive: Potency [1] | Potency [2] | Potency [3] | Potency [4]

NC(CO)(CO)CO
inactive: Potency [1] | Potency [2] | Potency [3] | Potency [4]

COP(=O)(OC)OC(c1ccc(Cl)cc1)P(=O)(OC)OC (stereo not drawn)
inactive: Potency [1] | Potency [2] | Potency [3] | Potency [4]

CCCCCCCCCCCCCCCCCC(=O)O
inactive: Potency [1] | Potency [2] | Potency [3] | Potency [4]

Nc1nc(-c2ccccc2)c(Br)c(=O)[nH]1
inactive: Potency [1] | Potency [2] | Potency [3] | Potency [4]

O=C(O)[C@@H](O)[C@H](O)[C@H](O)[C@@H](O)C(=O)O
inactive: Potency [1] | Potency [2] | Potency [3] | Potency [4]

CCCc1c(OCCCCc2nn[nH]n2)ccc(C(C)=O)c1O
inactive: Potency [1] | Potency [2] | Potency [3] | Potency [4]

Cc1nc([N+](=O)[O-])cn1-c1ccc([N+](=O)[O-])cc1
inactive: Potency [1] | Potency [2] | Potency [3] | Potency [4]
